Laboratory results published in PubChem BioAssay (EPA / NIEHS).
Records with an inconclusive call do not appear. Activity calls are given as the source filed them. How the source made its calls, unless noted: active means hit-call score of the fitted dose curve at least 0.9, where 1 is the maximum; inconclusive means response in the unintended direction; inactive means score below 0.9.

Tests used:
[1] = tested on: turtle Thyroid Hormone Receptor, alpha (TRa), gene 101949057; test: ATG_trTRa_XSP2: Attagene TRANS-FACTORIAL Multi-Species (XSP1) HepG2 Assay for turtle Thyroid Hormone Receptor, alpha (TRa) (AID 2283834);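 further: hits raise reporter mRNA over the DMSO baseline so AC50 marks activators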
Procedure, shortened: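 HepG2 cells transiently transfected with GAL4-UAS reporter units for chimeric turtle TRa-Gal4; mRNA measured 24 h after dosing by RT-PCR and capillary electrophoresis fluorescence, gain of signal fitted against DMSO.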

[2] = ATG_M_61_XSP2: Attagene TRANS-FACTORIAL Multi-Species (XSP2) HepG2 Assay for M61 Transcription Factor (Internal Marker) (AID 2283835; active means hit-call score of the fitted dose curve at least 0.9, where 1 is the maximum; inactive means score below 0.9;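 further: active means a rise in signal above the DMSO baseline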)
Procedure, shortened: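 HepG2 cells transiently transfected with multiple GAL4-UAS reporter units; reporter mRNA measured 24 h after dosing by RT-PCR, fluorescent labelling and capillary electrophoresis. Medium contained 3 nM 6-alpha-fluorotestosterone and 1.5 nM norgestrel; internal marker, DMSO baseline.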

[3] = biological target: human Thyroid hormone Receptor alpha (TRa), THRA (gene 7067) (UniProt P10827); test: ATG_hTRa_XSP2: Attagene TRANS-FACTORIAL Multi-Species (XSP2) HepG2 Assay for human Thyroid hormone Receptor alpha (TRa) (AID 2283838)
human Thyroid hormone Receptor alpha (TRa), THRA (gene 7067), sequence (P10827 whole entry, looked up, the tested form may be a part): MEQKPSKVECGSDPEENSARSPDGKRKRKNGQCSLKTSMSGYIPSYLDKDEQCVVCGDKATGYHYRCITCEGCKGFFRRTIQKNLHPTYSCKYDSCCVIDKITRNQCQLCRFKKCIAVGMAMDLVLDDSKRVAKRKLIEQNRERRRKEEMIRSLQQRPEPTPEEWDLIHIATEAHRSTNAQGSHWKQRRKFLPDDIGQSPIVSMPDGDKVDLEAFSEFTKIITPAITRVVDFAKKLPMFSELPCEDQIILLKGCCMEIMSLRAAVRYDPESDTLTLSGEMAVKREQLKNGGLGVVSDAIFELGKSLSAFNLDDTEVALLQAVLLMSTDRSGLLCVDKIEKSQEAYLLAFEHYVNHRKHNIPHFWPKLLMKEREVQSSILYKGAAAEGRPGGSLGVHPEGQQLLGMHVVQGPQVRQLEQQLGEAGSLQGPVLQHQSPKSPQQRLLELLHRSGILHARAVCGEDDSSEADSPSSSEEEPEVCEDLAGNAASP
Procedure, shortened: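 HepG2 cells were transiently transfected with GAL4-UAS reporter units for chimeric human TRa-Gal4 and dosed for 24 hours, with 3 nM 6-alpha-fluorotestosterone and 1.5 nM norgestrel present. Reporter mRNA was quantified by RT-PCR, FAM labelling and capillary electrophoresis, with gain of signal fitted versus DMSO.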

[4] = biological target: human Thyroid hormone Receptor beta (TRb), THRB (gene 7068) (UniProt P10828); test: ATG_hTRb_XSP2: Attagene TRANS-FACTORIAL Multi-Species (XSP2) HepG2 Assay for human Thyroid hormone Receptor beta (TRb) (AID 2283840);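 further: actives raise reporter mRNA so potency reflects agonist-like gain of signal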
human Thyroid hormone Receptor beta (TRb), THRB (gene 7068), sequence (P10828 whole entry, looked up, the tested form may be a part): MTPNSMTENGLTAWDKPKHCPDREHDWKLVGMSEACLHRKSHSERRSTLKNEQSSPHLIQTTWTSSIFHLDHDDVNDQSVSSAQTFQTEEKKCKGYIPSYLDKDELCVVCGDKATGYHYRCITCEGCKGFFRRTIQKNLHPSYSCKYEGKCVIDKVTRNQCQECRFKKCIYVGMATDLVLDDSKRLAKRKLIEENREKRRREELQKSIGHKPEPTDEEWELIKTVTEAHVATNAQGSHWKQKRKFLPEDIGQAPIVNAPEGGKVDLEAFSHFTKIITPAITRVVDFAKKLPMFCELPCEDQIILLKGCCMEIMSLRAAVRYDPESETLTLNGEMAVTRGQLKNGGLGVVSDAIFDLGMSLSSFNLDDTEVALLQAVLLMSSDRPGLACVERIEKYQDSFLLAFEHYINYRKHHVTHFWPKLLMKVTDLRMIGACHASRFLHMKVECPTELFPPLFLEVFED
Procedure, shortened: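 HepG2 transiently transfected with a multi-species panel including a human TRb–Gal4 chimera driving Gal4-UAS reporters; medium contained 3 nM 6-alpha-fluorotestosterone and 1.5 nM norgestrel. 24 h dosing; RT-PCR/capillary electrophoresis readout; positive-direction fit vs DMSO.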

[5] = tested on: Sodium/Iodide Symporter (NIS), SLC5A5 (gene 6528); test: CPHEA_Stoker_NIS_Inhibition_RAIU: CPHEA's Radioactive Iodide Uptake (RAIU) Assay for Sodium/Iodide Symporter (NIS) Inhibition, Stoker and Laws Labs (AID 2283841)
Procedure, shortened: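 hNIS-HEK293T-EPA cells incubated 2 h at room temperature with compound (0.001–100 uM, 0.5% DMSO) and 329 pM final 125I in HBSS/10 mM HEPES, pH 7.4. Intracellular 125I counted; normalised to DMSO maximal uptake, triplicate, three biological replicates.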

[6] = CPHEA_Stoker_NIS_Cytotoxicity: Cytotoxicity Assessment for CPHEA's Radioactive Iodide Uptake (RAIU) Assay for Sodium/Iodide Symporter (NIS) Inhibition, Stoker and Laws Labs (AID 2283897)
Procedure, shortened: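 hNIS-HEK293T-EPA cells, human NIS expressed in HEK293T, treated 2 h with chemicals (0.001–100 uM, 0.5% final DMSO). ATP content read by CellTiter-Glo luminescence; loss of signal analysed relative to DMSO.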

Measured: outcome

CCCC1COC(Cn2cncn2)(c2ccc(Cl)cc2Cl)O1 (stereo not given)
inactive: all assays above

COc1nc(NC(C)C)nc(NC(C)C)n1
inactive: [5] | [6]

CCON=C(CC)C1=C(O)CC(c2c(C)cc(C)cc2C)CC1=O (stereo not given)
inactive: [5] | [6]
